Among the data in PubChem BioAssay are composite z-score and z-score values, retold here.

Activity calls are given as the source filed them.

Assay [1] has as its system Plasmodium falciparum Sir2 (PF13_0152, Sir2A). As to the kind of experiment: Plasmodium falciparum Sir2A binding compounds – biochemical, small-molecule microarray, 635 nm fluorescence, primary screen (AID 1098).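 Note: score merges spot fluorescence intensity with its signal-to-noise ratio.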 Conditions: fluorescence 635 nm, higher = more signal.
Assay [2] is described as follows: probe aDKK1 binding to arrayed compounds – biochemical, biotinylated probe, 635/667 nm fluorescence, primary screen (AID 1099).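 Note: score merges 667nm spot fluorescence with signal to noise across triplicate slides.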 Conditions: small-molecule microarray, higher = more signal.
A short description of assay [3]: probe aCHRDL2 binding to arrayed compounds – biochemical, biotinylated probe, 635/667 nm fluorescence, primary screen (AID 1100). Conditions: small-molecule microarray, higher = more signal.
A short description of assay [4]: change in splice reporter luminescence, either direction, cell-based, HEK293, spliceosome inhibition project, primary screen (AID 1101).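 Note: HEK293 cells carrying a splicing-competent luciferase reporter gene; test concentration not given here.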 Conditions: HEK293 splicing luciferase reporter, 24 h, higher = more signal, called active from +8 up or from −8 down.
Assay [5] addresses Fibroblast growth factor 10 (Homo sapiens) (UniProt O15520). As to the kind of experiment: compounds binding fibroblast growth factor 10 – biochemical, small-molecule microarray, 635 nm fluorescence, primary screen (AID 1102). Conditions: FGF10 binding, fluorescence 635 nm, higher = more signal.
Assay [6] has as its system glycogen synthase kinase-3 (GSK3A per assay name; protocol says GSK3B). Description: compounds binding glycogen synthase kinase-3 – biochemical, small-molecule microarray, 635 nm fluorescence, GSK3A, primary screen (AID 1103). Note: the record names both GSK3A and GSK3B. Conditions: fluorescence 635 nm, higher = more signal.
Assay [7] addresses Epidermal growth factor receptor (Homo sapiens) (UniProt P00533). As to the kind of experiment: compounds binding epidermal growth factor receptor – biochemical, small-molecule microarray, 635 nm fluorescence, primary screen (AID 1104).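 Note: score merges 667 nm emission intensity with spot signal to noise over triplicate slides.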 Conditions: EGFR binding, higher = more signal.
Assay [8] has as its target Follistatin-related protein 3 (Homo sapiens) (UniProt O95633). As to the kind of experiment: compounds binding follistatin-related protein 3 – biochemical, small-molecule microarray, 635 nm fluorescence, primary screen (AID 1105).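 Note: score merges emission near 667 nm and signal to noise per printed spot across three slides.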 Conditions: FSTL3 binding, higher = more signal.
The target in assay [9] is Dickkopf-related protein 1 (Homo sapiens) (UniProt O94907). Description: small molecules binding DKK1 protein – biochemical, small-molecule microarray, 635 nm fluorescence scan, primary screen (AID 1106).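 Note: score merges emission near 667 nm with signal to noise over three replicate slides.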 Conditions: higher = more signal.
The subject of assay [10] is Inhibin beta A chain (activin A). Description: small molecules binding activin A – biochemical, small-molecule microarray, 635 nm fluorescence scan, primary screen (AID 1107).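 Note: mouse activin A protein probed at 4.33 µg/mL on printed slides; score merges bound-protein fluorescence near 667 nm with spot signal-to-noise.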 Conditions: INHBA, higher = more signal.
Assay [11] relates to Human papillomavirus type 1a protein E7 (residues 44-93). Description: small molecules binding HPV E7 44-93 – biochemical, small-molecule microarray, residues 44-93, 635 nm fluorescence, primary screen (AID 1108).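 Note: E7 fragment applied at 1 µg/mL in TBST for 1 h at 4 C; score combines spot fluorescence with its signal to noise ratio.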 Conditions: fluorescence 635 nm, higher = more signal.
A short description of assay [12]: hepatitis C replication reporter changes, two-sided – Huh7 cells, luciferase reporter, HCV replication inhibitor project, primary screen (AID 1109).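 Note: huh7 hepatoma cells harbouring a luciferase neomycin HCV replicon reporter; luciferase luminescence as measure of HCV replicon replication; test concentration not given here.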 Conditions: Huh7 HCV replicon luciferase reporter, 48 h; higher = more signal. On the technique in general: Reporter assays use an easily measured gene product as a stand-in for the process of interest.
For assay [13], the target named is Left-right determination factor 2 (Homo sapiens) (UniProt O00292). Description: small molecules binding LEFTY2 protein – biochemical, small-molecule microarray, 635 nm fluorescence scan, primary screen (AID 1110). Conditions: higher = more signal.
In assay [14] the target is Calmodulin-1 (Homo sapiens) (UniProt P0DP23). Description: small molecules binding calmodulin-1 with EGTA – biochemical, small-molecule microarray, Cy5-labelled CALM1, profiling panel (AID 1111).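 Note: labelled calmodulin applied in Tris saline Tween buffer holding calcium plus EGTA and DTT.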 Conditions: Cy5-CALM1 binding fluorescence, higher = more signal.
Assay [15] has the same target. Description: small molecules binding Ca-loaded calmodulin-1 – biochemical, small-molecule microarray, Cy5-labelled CALM1, plus calcium, artefact control for SMM control-protein annotation, profiling panel (AID 1112).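 Note: score merges spot fluorescence with signal to noise from triplicate slides.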 Conditions: Cy5-CALM1 binding fluorescence, higher = more signal.
The nature of assay [16]: probe aWnt5a binding to arrayed compounds – biochemical, biotinylated probe, 635/667 nm fluorescence, primary screen (AID 1113).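 Note: score merges 667 nm fluorescence intensity with signal-to-noise per printed feature.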 Conditions: small-molecule microarray, higher = more signal.
Assay [17] is described as follows: probe aShh binding to arrayed compounds – biochemical, biotinylated probe, 635/667 nm fluorescence, primary screen (AID 1114).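 Note: probe is biotin-labelled aShh protein from a stem cell growth factor screen; measures binding of labelled protein to compounds printed on the slide; score merges feature fluorescence at 667 nm with signal-to-noise.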 Conditions: small-molecule microarray, higher = more signal.
Assay [18] in a line: probe aNog binding to arrayed compounds – biochemical, biotinylated probe, 635/667 nm fluorescence, primary screen (AID 1115).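 Note: probe is biotinylated aNog protein used at 0.15 µg/mL for 1 h at 4 C; z-score combines 667 nm fluorescence of each spot with its signal to noise.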 Conditions: small-molecule microarray, higher = more signal.
For assay [19], the target named is Torsin-1A-interacting protein 1 (Homo sapiens) (UniProt Q5JTV8). As to the kind of experiment: compound microarray binding of lysate hLAP1 – cell lysate, small-molecule microarray, COS7 lysate, 635/667 nm fluorescence, primary screen (AID 1116). Conditions: 635 nm fluorescence, higher = more signal.
In assay [20] the target is Alpha-bungarotoxin (Bungarus multicinctus) (UniProt P60615). Description: compounds binding labelled alpha-BTX control protein – biochemical, small-molecule microarray, Alexa647 label, 635/667 nm fluorescence, artefact control for SMM control protein annotation, profiling panel (AID 1117). Conditions: alpha-BTX-A647 binding fluorescence, higher = more signal.
Chain of Alpha-bungarotoxin (Bungarus multicinctus) (P60615 whole entry, looked up): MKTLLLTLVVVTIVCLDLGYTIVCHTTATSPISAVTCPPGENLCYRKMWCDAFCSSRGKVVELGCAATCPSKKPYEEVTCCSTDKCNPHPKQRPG

Chain of Left-right determination factor 2 (Homo sapiens) (O00292 whole entry, looked up): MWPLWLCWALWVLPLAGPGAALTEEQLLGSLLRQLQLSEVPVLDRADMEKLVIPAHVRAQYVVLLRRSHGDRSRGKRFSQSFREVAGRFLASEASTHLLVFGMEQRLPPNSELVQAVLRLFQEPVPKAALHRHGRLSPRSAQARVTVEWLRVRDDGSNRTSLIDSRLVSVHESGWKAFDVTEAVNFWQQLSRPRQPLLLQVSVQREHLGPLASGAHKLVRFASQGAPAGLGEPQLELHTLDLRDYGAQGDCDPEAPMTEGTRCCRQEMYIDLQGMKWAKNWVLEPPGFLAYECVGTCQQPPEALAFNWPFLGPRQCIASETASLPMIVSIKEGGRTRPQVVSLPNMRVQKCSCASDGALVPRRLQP
Chain of Epidermal growth factor receptor (Homo sapiens) (P00533 whole entry, looked up): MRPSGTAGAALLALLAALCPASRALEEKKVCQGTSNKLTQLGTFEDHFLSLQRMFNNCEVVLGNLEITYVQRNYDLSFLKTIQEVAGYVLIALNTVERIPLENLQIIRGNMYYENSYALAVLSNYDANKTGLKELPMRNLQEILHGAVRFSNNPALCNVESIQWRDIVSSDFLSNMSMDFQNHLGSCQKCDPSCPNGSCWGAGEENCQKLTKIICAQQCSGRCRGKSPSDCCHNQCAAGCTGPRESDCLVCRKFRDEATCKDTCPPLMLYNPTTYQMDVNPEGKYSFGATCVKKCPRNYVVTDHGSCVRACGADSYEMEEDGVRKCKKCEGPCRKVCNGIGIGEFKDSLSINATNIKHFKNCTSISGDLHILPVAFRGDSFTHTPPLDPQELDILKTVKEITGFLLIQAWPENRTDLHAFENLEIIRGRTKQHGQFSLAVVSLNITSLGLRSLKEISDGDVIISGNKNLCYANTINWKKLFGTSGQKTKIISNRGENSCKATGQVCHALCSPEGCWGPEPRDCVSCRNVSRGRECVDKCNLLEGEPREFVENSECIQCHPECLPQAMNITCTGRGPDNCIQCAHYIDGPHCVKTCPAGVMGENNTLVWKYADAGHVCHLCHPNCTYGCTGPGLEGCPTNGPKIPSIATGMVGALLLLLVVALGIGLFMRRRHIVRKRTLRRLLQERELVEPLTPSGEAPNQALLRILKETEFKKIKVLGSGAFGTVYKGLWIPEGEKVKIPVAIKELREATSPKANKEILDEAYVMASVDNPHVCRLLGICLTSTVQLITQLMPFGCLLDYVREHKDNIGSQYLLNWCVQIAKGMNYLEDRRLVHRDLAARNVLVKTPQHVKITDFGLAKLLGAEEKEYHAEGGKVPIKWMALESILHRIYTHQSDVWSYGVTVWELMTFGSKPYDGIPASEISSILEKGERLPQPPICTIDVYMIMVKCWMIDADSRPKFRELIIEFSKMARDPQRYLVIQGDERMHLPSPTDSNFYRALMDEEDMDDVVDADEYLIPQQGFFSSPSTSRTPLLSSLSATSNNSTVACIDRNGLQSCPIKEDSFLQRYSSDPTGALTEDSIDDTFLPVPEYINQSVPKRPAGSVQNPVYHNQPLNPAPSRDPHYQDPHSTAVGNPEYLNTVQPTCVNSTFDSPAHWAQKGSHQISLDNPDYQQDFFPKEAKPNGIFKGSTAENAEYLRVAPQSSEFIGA
Chain of Fibroblast growth factor 10 (Homo sapiens) (O15520 whole entry, looked up): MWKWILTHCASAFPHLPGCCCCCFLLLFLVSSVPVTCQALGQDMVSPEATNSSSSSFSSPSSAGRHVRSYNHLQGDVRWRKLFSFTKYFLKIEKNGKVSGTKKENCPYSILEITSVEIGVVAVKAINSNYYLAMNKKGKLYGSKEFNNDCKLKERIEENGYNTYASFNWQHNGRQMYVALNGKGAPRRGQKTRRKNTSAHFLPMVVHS
Chain of Torsin-1A-interacting protein 1 (Homo sapiens) (Q5JTV8 whole entry, looked up): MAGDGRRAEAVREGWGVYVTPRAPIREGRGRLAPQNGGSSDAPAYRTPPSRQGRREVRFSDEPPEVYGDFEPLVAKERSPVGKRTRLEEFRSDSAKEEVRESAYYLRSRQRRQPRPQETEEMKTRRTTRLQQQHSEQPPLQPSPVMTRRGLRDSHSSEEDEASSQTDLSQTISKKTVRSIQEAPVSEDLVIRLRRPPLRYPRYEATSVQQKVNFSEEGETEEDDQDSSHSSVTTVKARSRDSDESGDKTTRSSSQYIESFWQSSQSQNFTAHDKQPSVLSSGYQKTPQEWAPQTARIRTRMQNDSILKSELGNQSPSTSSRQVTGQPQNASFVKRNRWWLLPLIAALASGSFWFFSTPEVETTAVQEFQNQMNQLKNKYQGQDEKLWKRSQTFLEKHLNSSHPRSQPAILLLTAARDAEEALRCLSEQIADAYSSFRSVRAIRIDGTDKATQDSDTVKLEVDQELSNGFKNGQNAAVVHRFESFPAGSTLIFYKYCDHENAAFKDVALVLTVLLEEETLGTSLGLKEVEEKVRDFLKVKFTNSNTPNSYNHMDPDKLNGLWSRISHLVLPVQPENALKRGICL
Chain of Follistatin-related protein 3 (Homo sapiens) (O95633 whole entry, looked up): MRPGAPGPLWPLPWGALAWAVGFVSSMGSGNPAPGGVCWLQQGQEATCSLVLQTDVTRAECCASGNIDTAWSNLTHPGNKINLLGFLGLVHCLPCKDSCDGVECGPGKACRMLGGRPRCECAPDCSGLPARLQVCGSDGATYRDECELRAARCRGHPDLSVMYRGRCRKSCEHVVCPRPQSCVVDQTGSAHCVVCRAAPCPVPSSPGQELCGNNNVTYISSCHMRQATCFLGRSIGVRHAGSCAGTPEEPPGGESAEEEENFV
Chain of Dickkopf-related protein 1 (Homo sapiens) (O94907 whole entry, looked up): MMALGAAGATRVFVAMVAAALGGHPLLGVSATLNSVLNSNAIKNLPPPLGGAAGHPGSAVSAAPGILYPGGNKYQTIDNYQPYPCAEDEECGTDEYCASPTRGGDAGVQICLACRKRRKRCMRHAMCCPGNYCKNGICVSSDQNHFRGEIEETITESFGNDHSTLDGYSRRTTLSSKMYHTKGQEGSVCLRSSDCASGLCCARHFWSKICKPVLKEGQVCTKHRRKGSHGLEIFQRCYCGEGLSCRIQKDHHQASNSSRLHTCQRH

As to `C=CCOC(=O)[C@H]1[C@@H]2C(=O)O[C@@H](c3ccccc3)[C@@H](c3ccccc3)N2[C@@H](c2ccc(OCCOC(=O)[C@H]3C[C@H]4C(=O)N[C@@H](CCCC[N+](C)(C)C)C(=O)N4[C@H]3c3ccc(O)cc3)cc2)[C@]12C(=O)Nc1ccc(I)cc12`, the composite z-score in assay [1] was 1.48; in assay [2], 0.177; in assay [3] it was -0.228; in assay [5], 0.332; in assay [6], 0.86; in assay [7] it was 0.0741. Moreover, the composite z-score in [8] was 0.803; in assay [9], 1.41; in assay [10] it was 0.225; in [11] it was 0.756; in [13] it was 0.853; in [14], -0.421. The composite z-score was -0.0782 in assay [15]; 0.0549 in assay [16]; 1.11 in assay [17]; 1.86 in assay [18]; 0.218 in assay [19]; 0.659 in [20]. Further, the z-score was 1.2 (inactive) in assay [4] and -0.537 in assay [12].
On to `CCCC[C@@H]1C[C@H]1[C@@H](NC(=O)c1ccco1)c1ccc(-c2ccccc2)cc1`, for which the composite z-score in [1] was -0.338; in [2], 0.189; in assay [3] it was 0.272; in assay [5] it was 0.222; in [6], 0.118; in assay [7], -0.0501. For the same compound, the composite z-score in [8] was -0.0483; in assay [9] it was -0.426; in assay [10] it was 0.39; in assay [11] it was 0.114; in assay [13], 0.0023; in assay [14] it was -0.179. The composite z-score is 0.0765 in [15]; 0.0916 in [16]; 0.104 in [17]; 0.376 in assay [18]; 0.425 in assay [19]; 0.0932 in assay [20]. Also, the results for the z-score in assay [4] and in assay [12] were -1.61 (inactive) and -0.971, respectively.
As for `O=C1C2C=CC(C(O)Cc3ccccc3)N(n3cnnc3)C2C(=O)N1Cc1ccccc1` (stereo not given), the composite z-score was 0.386 in [1]; 0.73 in [2]; 0.868 in [3]; 0.33 in assay [5]; 0.0704 in assay [6]; -0.216 in assay [7]. Further, the composite z-score in [8] is -0.294; in assay [9] it was -0.387; in [10], 0.825; in [11], 0.625; in assay [13], -0.262; in assay [14], 0.841. Besides, the composite z-score is 0.471 in assay [15]; 0.127 in [16]; -0.007 in assay [17]; 0.908 in [18]; 0.955 in [19]; 0.165 in assay [20]. Further, the figures for the z-score in [4] and in assay [12] were -0.195 (inactive) and -0.53, respectively.
For `COCCOC(=O)N1C(=O)[C@@]2(c3cc(C#CCC(C(=O)OC)C(=O)OC)ccc31)[C@H](c1ccccc1OCCO)N1[C@H](c3ccccc3)[C@H](c3ccccc3)OC(=O)[C@H]1[C@@H]2C(=O)NC[C@H](O)c1ccccc1`, the composite z-score worked out at 1.36 in assay [1]; 0.877 in assay [2]; 0.326 in [3]; 1.05 in assay [5]; 1.29 in assay [6]; 1.17 in [7]. For the same compound, the composite z-score came out at 1.23 in assay [8]; 0.66 in assay [9]; 0.619 in [10]; 0.948 in [11]; 1.44 in [13]; 0.832 in assay [14]. Further, the composite z-score was found to be 0.277 in assay [15]; 0.0718 in assay [16]; 0.275 in assay [17]; 0.237 in [18]; 0.876 in [19]; 0.926 in assay [20]. For the same compound, the z-score in [4] is 3.84 (inactive); in assay [12], -2.28.
`CC(C)C[C@@H]1NC(=O)[C@@H]2C[C@H](C(=O)NCc3ccc(F)cc3)[C@H](c3cccc(OCCO)c3)N2C1=O`: the composite z-score in assay [1] was 1.52; in [2], -0.23; in assay [3], 0.0811; in [5] it was 1.2; in assay [6], 0.615; in [7], 0.284. Besides, the composite z-score in assay [8] is 0.946; in [9] it was 0.322; in [10], -0.19; in [11], 0.0179; in assay [13] it was 0.0533; in [14], 0.217. Also, the composite z-score in assay [15] is 0.0115; in assay [16] it was -0.31; in assay [17], 0.147; in assay [18] it was -0.0315; in assay [19], 0.172; in [20], -0.41. For the same compound, the z-score is -0.177 (inactive) in [4] and -0.992 in assay [12].
For `C=CCNC(=O)[C@H]1[C@@H]2C(=O)O[C@@H](c3ccccc3)[C@@H](c3ccccc3)N2[C@@H](c2ccccc2OCCO)[C@]12C(=O)Nc1ccc(C#CCCO)cc12`, the composite z-score in assay [1] is 0.932; in assay [2] it was -0.0856; in assay [3], 0.784; in assay [5] it was 1.66; in assay [6] it was -1.03; in [7] it was -0.281. For the same compound, the composite z-score in [8] was 0.229; in assay [9], 1.97; in assay [10], 0.479; in assay [11], 1.39; in assay [13] it was 0.607; in [14], -0.231. In addition, the composite z-score in assay [15] was -0.09; in [16] it was 0.0357; in assay [17], -0.206; in assay [18] it was 0.0703; in [19], 0.567; in assay [20] it was 0.365. Also, the z-score in assay [4] is -0.411 (inactive); in assay [12] it was -2.26.
